# Source: PubChem (National Center for Advancing Translational Sciences (NCATS))
# Only some compounds are listed: those with a hit (about 6% of all), similar ones and a draw of the others.
# D1 antag = blocks dopamine activation of the human D1 receptor. activity change, negative = inhibition, % at 10 µM. HEK293 TREx D1 cells, calcium flux, dopamine EC80; stronger effect = lower value. P21728. 360,000 compounds, 3.2% hits; in the data active means activity change below about -30%; further: on the % scale 0 is the no-effect control and ±100 the full control effect
#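 HEK293 T-REx cells expressing inducible, force-coupled D1 receptor; no-wash Ca dye, 30–90 min RT. Cmpd → 180 s read at 1 Hz → EC80 DA → 180 s read.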
# D1 ag = agonists of human D1 dopamine receptor. P21728. HEK293 T-REx D1 cells, calcium flux, agonist mode. activation, % at 2 µM. 360,000 compounds, 1% hits. AID 504660; in the data active means activation above about 30%; further: 0% is about no effect
#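 Tetracycline-induced HEK293 TREx D1 cells, force-coupled to calcium signalling, were dye-loaded with a no-wash calcium kit. Compound was pin-added after a 10 s baseline. Fluorescence was read kinetically at 1 cycle/s for 180 s, with calcium rises flagged as agonism.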
# D3 ag = agonists of human D3 dopamine receptor; 410,000 compounds, 0.58% hits; D3R DiscoveRx beta-arrestin cells, luminescence, 90 min; P35462; max activation, %; in the data active means max activation above about 30%; further: 0% is about no effect
# Target sequence (P35462 whole entry, looked up): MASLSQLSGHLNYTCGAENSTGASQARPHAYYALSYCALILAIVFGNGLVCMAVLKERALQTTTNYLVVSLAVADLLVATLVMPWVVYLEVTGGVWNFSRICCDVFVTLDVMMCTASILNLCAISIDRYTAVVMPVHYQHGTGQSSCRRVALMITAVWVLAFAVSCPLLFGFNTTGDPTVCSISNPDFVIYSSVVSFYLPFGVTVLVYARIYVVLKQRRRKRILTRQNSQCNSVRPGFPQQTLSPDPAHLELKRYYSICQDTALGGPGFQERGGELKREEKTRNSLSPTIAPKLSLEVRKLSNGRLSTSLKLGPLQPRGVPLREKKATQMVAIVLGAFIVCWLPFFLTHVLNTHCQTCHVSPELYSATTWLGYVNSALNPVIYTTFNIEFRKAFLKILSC
#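 Cells at 1500/well, incubated overnight, then treated with pinned compounds (dopamine as control) for 90 min at 37 degrees C. DiscoveRx reagent added for 30 - 60 minutes at room temperature; luminescence read.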
# D1 PAM = human D1 dopamine receptor positive modulation. P21728. HEK293 TREx D1 cells, calcium flux, dopamine EC20 potentiation. potentiation, % at 10 µM. 360,000 compounds, 0.036% hits; in the data active means potentiation above about 30%; further: 0% is about no effect
# D3 antag = D3 dopamine receptor (human) antagonism. D3R cells, DiscoveRx beta-arrestin luminescence, antagonist mode; stronger effect = lower value. max response, negative = inhibition, %. 360,000 compounds, 2.5% hits; in the data active means max response below about -50%; inconclusive means no clear call, values can overlap the other calls; further: on the % scale 0 is the no-effect control and ±100 the full control effect
#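 Cells expressing the human receptor were seeded at 1500 cells/well, incubated overnight at 37 degrees C in 5% CO2, then exposed to library compounds with dopamine controls for 90 minutes at 37 degrees C before luminescent detection.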
# Starred values were filed as active, the others as inactive; ? = inconclusive; . = not tested or not shown.
SMILES,D1 antag,D1 ag,D3 ag,D1 PAM,D3 antag
Cc1cc(C)n(C(C)CC(=O)Nc2ccc(C)c(N(C)C)c2)n1 (centres undefined),-7.3,2.4,-16.8,-3.1,.
Cc1ccc(-n2ncc3c(NCCCN(C)C)ncnc32)cc1Cl,-12.0,22.0,-10.7,-2.4,.
CN1\C(=C/C=C/C=C/C=[N+](C)C)C(C)(C)c2ccccc21,-20.2,324.2*,-3.7,6.0,-14.7
CCOC(=O)c1cnc2ccc(OCC)cc2c1N(C)Cc1ccccc1,7.8,8.8,68.0*,0.2,8.3
CC(C)(C)C1CCC(OCC(O)CN2CCN(c3ccccc3)CC2)CC1 (centres undefined),-0.8,0.7,58.7*,5.2,-20.1
CCCN(C(=O)c1cc2c(=O)oc3ccccc3c2s1)c1ccccc1C,1.0,5.1,3.7,-0.7,.
COc1ccc(S(=O)(=O)NCCc2csc3nc(-c4cccc(C)c4)nn23)cc1F,.,20.9,0.0,-3.9,.
COc1ccc(-n2c(C)cc(/C=C3\SC(=S)N(Cc4ccco4)C3=O)c2C)cc1,-9.0,20.5,0.6,-6.8,-0.7
O=C(CCCCCN1C(=O)C2C3C=CC(C3)C2C1=O)Nc1nccs1 (centres undefined),-14.0,8.5,4.9,.,-17.7
COC(=O)c1ccc(C)c(N(CCO)CCO)c1,-43.0*,1.0,36.1*,-7.4,-6.4
CN1CCC(C2(O)c3ccccc3CSc3sccc32)CC1 (centres undefined),9.0,21.9,0.2,-5.0,-66.6*
COc1cc([N+](=O)[O-])ccc1NC(=O)N1CCC2(CC1)Nc1ccccc1-n1cccc12,-11.9,-1.0,2.3,1.8,.
Cc1cccc(C)c1NC(=O)CCCn1c(=O)c2cccn2c2ccccc21,15.8,0.8,11.0,-4.0,.
CCOc1cc2c(cc1OCC)C(CC(=O)O)N(C(=O)Nc1ccc(Br)c(C)c1)CC2 (centres undefined),-17.4,-1.1,-5.1,-0.2,.
NS(=O)(=O)c1ccc(N2CCN(S(=O)(=O)Cc3ccccc3)CC2)nc1,.,.,-1.6,.,-7.1
Cc1ccccc1NC(=O)c1c(C)oc2ccc(O)c(CN3CCCC(C)C3)c12 (centres undefined),13.6,-1.5,-16.1,-1.7,.
COc1ccc(S(=O)(=O)N2CCN(CC(=O)Nc3cccc(OC)c3)CC2)cc1,-4.9,-0.1,-4.0,2.1,-11.3
Cc1ccc(-c2ccc(SCC(=O)NCC3CCCO3)nn2)cc1 (centres undefined),-34.0*,3.2,-1.8,-2.5,-11.5
CC(C(=O)NC(C)(C)C)N(C(=O)CS(=O)CC(=O)Nc1ccc(F)cc1)C1CCCC1 (centres undefined),0.4,2.8,36.8*,-4.8,10.6
CCC(=O)N1c2ccccc2CC1C(=O)NCCN1CCN(c2ccccc2F)CC1 (centres undefined),-3.5,-0.7,-24.5,-1.1,.
Cc1nc(-c2ccc(NC(=O)c3ccco3)cc2)cs1,-5.2,0.7,-5.6,-1.3,-4.5
COc1ccc(NC(=O)CCCN2C(=O)CCn3nc(-c4cn(C)c5ccccc45)cc32)cc1,35.0,4.3,-7.3,-1.6,.
CCOC(=O)C(=O)N(C)c1c(CC)nc2c(OCCC3CCCCC3)cccn12,.,.,-22.2,.,-84.4*
Cc1ccc(NC(=O)[C@H](NC(=O)[C@@H]2Cc3ccccc3CN2)c2ccccc2)cc1,-28.7,1.3,-17.9,0.4,-99.7*
O=C(/C=C/c1cccs1)N1CCc2ccccc21,-36.2*,1.3,1.6,-7.9,12.0
SMILES,D1 antag,D1 ag,D3 ag,D1 PAM,D3 antag
CCOC(=O)c1c(C)[nH]c(C(=O)CN2C(=O)NC(C)(c3ccc(C)cc3)C2=O)c1C (centres undefined),0.9,53.9*,5.0,0.5,1.8
CN1CCN(C2=CC3=CC(=C(C#N)C#N)CCC3CC2)CC1 (centres undefined),13.2,722.7*,-3.7,37.5*,-6.1
COc1ccc(CN2CCN(Cc3c[nH]c4ccccc34)CC2)cc1,2.8,4.6,-18.6,1.2,?
CCCNC(=O)C1CCC(Cn2c(=O)c3sccc3n(CC(=O)NCc3cccc(OC)c3OC)c2=O)CC1 (centres undefined),-9.0,-2.1,3.7,1.4,.
CCC(=O)NC1(C(F)(F)F)C(=O)Nc2c1c(=O)n(C)c(=O)n2C (centres undefined),-60.2*,4.3,-2.6,-8.0,13.9
COc1ccc(Nc2cc(C)nc(-n3nc(C)cc3C)n2)cc1Cl,-33.9*,3.6,-26.2,-0.5,.
O=C(NCCC1=CCCCC1)c1ccc2c(c1)N(Cc1ccccc1)C(=O)c1ccccc1S2(=O)=O,5.7,6.4,-15.8,-3.2,.
COc1ccc(OC)c(CNS(=O)(=O)c2c(C(=O)N3CCCCCC3)c(C)n(C)c2C)c1,7.3,3.1,-1.6,-3.9,.
COC(=O)CSc1n[nH]c(=S)s1,3.6,1.5,-1.5,-2.4,-67.8*
CCN(CC(=O)Nc1ccc(NC(C)=O)cc1)CC(=O)Nc1ccc(Cl)c(Cl)c1,-1.2,2.8,-26.2,-1.4,-59.5*
O=C(Nc1ccc(Br)cc1)c1ccco1,-42.2*,-3.1,1.1,-9.3,-15.7
Cc1nn(Cc2ccc(F)cc2)c2sc(C(=O)Nc3ccccc3N3CCOCC3)cc12,3.8,2.1,6.4,0.6,17.7
COc1ccccc1OCCNC(=O)C1CCCCC1,4.1,34.2*,-18.0,-2.9,0.0
CC1CC(C)CN(S(=O)(=O)c2ccc(C(=O)Nc3nnc(-c4cccs4)o3)cc2)C1 (centres undefined),-27.4,24.8,1.6,-2.9,6.2
COCCCNCCCCOc1ccccc1-c1ccccc1,-37.5*,15.3,-11.9,-7.8,-77.6*
O=C(Nc1ccc(C(F)(F)F)cc1Cl)c1ccc(Cn2cc(Br)cn2)o1,2.7,6.7,-1.4,4.6,-75.3*
COc1cc(C(=O)N2CC(C)OC(C)C2)c([N+](=O)[O-])cc1OC (centres undefined),-51.4*,2.3,0.6,-3.0,4.3
CCOC(=O)C1(Cc2ccccc2)CCN(Cc2cnn(-c3ccccc3)c2)CC1,4.3,0.6,-9.0,-6.2,-62.8*
CCOc1ccccc1NC(=O)CSc1nc2c(oc3ccccc32)c(=O)n1-c1ccc(C)c(C)c1,7.3,3.9,7.0,-0.5,.
c1c(C2CCCCC2)n[nH]c1CN1CCCCC1,-1.9,1.3,-8.1,-0.6,-72.9*
CCCOc1ccc(NC(=O)CC2C(=O)N(c3ccc(C)cc3)C(=O)N2Cc2cccc(OC)c2)cc1 (centres undefined),-13.2,4.9,8.7,-2.8,.
CCOC(=O)c1ccc(NC(=O)CCc2c(C)nc3c(-c4ccc(F)cc4)c(C)nn3c2C)cc1,-1.6,1.7,-6.4,-4.0,.
CC(=O)N1c2ccc(S(=O)(=O)N3CCCCCC3)cc2CC1C(=O)NCc1ccccc1 (centres undefined),3.7,-0.3,3.2,0.1,.
CCCCCCCC/C=C\CCCCCCCC(=O)OC[C@@H](O)[C@H]1OC[C@H](O)[C@H]1O,.,.,9.2,.,.
CNC(=S)Nc1ccc(N2CCN(c3ccc(C(F)(F)F)cn3)CC2)nc1,-9.0,13.9,-23.3,-3.3,-51.9*
O=C(O)CCc1[nH]c2ccccc2c1Sc1ccccc1,-4.2,0.0,-19.0,0.1,-67.0*
CCOc1ccc(CCN2C(=S)N([C@@H](Cc3ccccc3)CN3CCC[C@@H]3CN3C(=S)NC[C@@H]3Cc3ccc(O)cc3)C[C@@H]2CC(C)C)cc1,.,.,-2.1,.,-0.3
Oc1ccccc1CNc1cccc2cccnc12,-4.6,2.5,-2.9,-3.9,-1.6
